# Screening data as filed in PubChem BioAssay.
# MCF10A rereplic – inducers of DNA re-replication in MCF 10A breast cells | MCF 10A DNA re-replication, Hoechst nuclear intensity, 48 h | Potency, µM (top dose mostly 46.1 µM), for inactives: at the highest dose activity, positive = re-replication, usual class: activators | hit rate 2.9% among 350,000; also: % of control where 0% means no effect; nearly all actives have a fitted effect of over 50% in size
# SW480 rereplic – induces DNA re-replication in SW480 colon adenocarcinoma cells; hit rate 1.8% among 340,000; Potency, µM (highest dose often 46.1 µM), for inactives: at the highest dose re-replication activation, usual class: activators; SW480 DNA re-replication, Hoechst DNA content imaging, 48 h; also: % of control where 0% means no effect; nearly all actives have a fitted effect of over 55% in size
#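 Image-based read-out: total Hoechst fluorescence of nuclei (405 nm excitation, 500-530 nm emission), with hits raising the fraction of high-intensity nuclei. SW480 colon cells incubated 48 hr with compounds at 37 C.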
# ELG1 DNA repair – inhibitors of ELG1-dependent DNA repair in HEK293T cells; hit rate 2.3% among 330,000; Potency, µM (doses to about 46.1 µM), inactives show at the highest dose activity change, negative = inhibition, hits mostly inhibitors; HEK293T ELG1-luciferase reporter, luminescence, 16 h; DNA damage induced by 5-fluorouridine; AID 504467; also: % is scaled to controls: 0 for no effect and ±100 for the full control effect; nearly all actives have a fitted effect of over 55% in size
#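 Cells (2,000 per well) received 5-fluorouridine plus test compound or DMSO and were incubated 16 hr at 37 °C, 5% CO2. Luciferase activity was read by luminescence 30 min after ONE-Glo addition; signal suppression marked inhibition of damage-induced ELG1 function.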
# KB-3-1 cytotox – KB-3-1 parental cell cytotoxicity; KB-3-1 viability, CellTiter-Glo ATP luminescence, 72 h; Potency, µM (highest dose often 46.1 µM), actives largely listed as cytotoxic; hit rate 1.4% among 400,000; AID 1347075; also: % is scaled to controls: 0 for no effect and ±100 for the full control effect; nearly all actives have a fitted effect of over 60% in size
#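 KB-3-1 parental drug-naive adenocarcinoma cells in DMEM/10% FBS, incubated 72 h at 37 C with pin-transferred compounds across a concentration series. Viability by CellTiter-Glo luminescence; concentration-response curves fitted after normalization.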
# KB-V1 MDR tox – kills drug-selected multidrug resistant KB-V1 cells; hit rate 3.4% among 400,000; KB-V1 MDR cells viability, CellTiter-Glo, 72 h; Potency, µM (doses to about 46.1 µM), most hits filed as cytotoxic; also: % is scaled to controls: 0 for no effect and ±100 for the full control effect; nearly all actives have a fitted effect of over 60% in size
#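 KB-V1, DMEM (no phenol red) + 10% FBS; cpd pin-transferred, titration series; 72 h, 37 degrees C; CellTiter-Glo, luminescence. Data normalized, curve-fit.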
# Starred values were filed as active, the others as inactive; i = inactive; u = inconclusive; x = not tested or not shown; ! = a repeat was not active; [ ] = dose if it differs, or a comment. In the library only some 8.1% were active in any assay of this set; here they are far more common. Calls follow the shape of the dose curve; as a rule, active = well fitted curve in the direction sought with a large enough effect; inconclusive = small, poorly fitted or top-dose-only effect, or another doubt; inactive = no such curve, though single readings can be large; an effect the other way counts as inactive or inconclusive. Potency is read from the fitted curve at half-maximal effect.
SMILES,MCF10A rereplic,SW480 rereplic,ELG1 DNA repair,KB-3-1 cytotox,KB-V1 MDR tox
COC(=O)c1ccc(NC(=O)COc2ccc(S(=O)(=O)N3CCCCC3)cc2)cc1,0.3%,1.2%,17.9%,i,5.17µM*
CCCCNc1nc(N)nc(-c2cc(Cl)ccc2O)n1,20.6µM*,u,u,u,11.6µM*
O=c1c2ccccc2nnn1-c1ccccc1[N+](=O)[O-],x,x,x,i,i
O=C1C(Cl)=C(NCc2cccnc2)C(=O)c2ccccc21,u,u,20.6µM*,u,u
O=CNc1c(Cl)cc2c(c1Cl)Cc1cc([N+](=O)[O-])ccc1-2,u,20.6µM*,x,u,u
Cc1cc2n(c(=O)c1C#N)CCCN2c1cccc(Cl)c1,2.6%,-2.0%,u,i,13µM*
CC(C)N(Cc1nc(-c2ccc(Cl)cc2)no1)C(=O)CCCN1C(=O)c2ccccc2C1=O,10.5%,-4.2%,23.1µM*,i,i
Cc1cccc(OCC(=O)Nc2ccccc2N2CCCC2)c1C,u,u,1.3%,u,u
CCOc1ccc2c(c1)OC1(CCC(C)C1)CC2=O (configuration not stated),-0.2%,2.7%,x,i,i
Cc1ccc2nc(SCC(=O)c3c[nH]c4ccccc34)[nH]c2c1,u,-38.7%,-10.6%,i,i
COC(=O)CCSc1nc(N2CCOCC2)c2c(c1C#N)CC(C)(C)OC2,-4.3%,-0.1%,u,i,i
COCCNC(=O)c1cnn2c(C(F)(F)F)cc(-c3ccc4c(c3)OCO4)nc12,u,-1.0%,u,i,2.06µM*
CC(=O)Nc1c(-c2ccccc2)nc2cc(C)ccn12,u,-1.3%,u,i,i
CSCCC(NC(=O)COc1ccccc1)C(=O)N(C)CC(=O)Nc1ccc(Cl)cc1 (configuration not stated),5.4%,4.8%,u,i,3.66µM*
COc1ccc(C(=O)CSc2nnc(-c3cc4ccccc4cc3O)n2Cc2ccco2)cc1,15.8%,13.1%,u,u,7.31µM*!
CCOC(=O)[C@]12CCC=C1N(Cc1ccc(Cl)cc1Cl)C(=O)[C@H](CC(=O)N1CCCC1)C2,x,x,x,i,u
CN[C@H]1C[C@@H](c2ccccc2)N(C(C)=O)C[C@H]1CO,x,x,x,i,i
CCC(C)Sc1cc(-c2nc3cc(C)ccn3c2NC2CCCCC2)ccc1OC (configuration not stated),u,u,u,u,20.6µM*
O=C(Nc1ccc(-c2nc3ccccc3o2)cc1)c1cc(-n2cnnc2)ccc1Cl,u,-27.9%,u,u,i
COc1ccc(NC(=O)CN(C)C(=O)Cc2n[nH]c(=O)c3ccccc23)cc1,13.8%,23.1µM*,u,i,i
Cc1cc(C(=O)COC(=O)c2ccc(O)cc2)c(C)n1CC1CCCO1 (configuration not stated),1.7%,-0.1%,u,i,u
O=C(/C=C/c1ccccc1)c1ccc2c(c1)OCO2,u,u,u,i,i
Cc1c(C(C)C)c(=O)n(-c2ccccc2)n1C,8.6%,-2.5%,x,x,x
O=C(/C=C/c1cccs1)Nc1ccc(Br)cn1,u,u,u,1.3µM*,0.366µM*
Nc1nc(Cl)nc2c1ncn2C1CC(O)C(CO)O1 (configuration not stated),u,u,0.7%,8.2µM*,u
SMILES,MCF10A rereplic,SW480 rereplic,ELG1 DNA repair,KB-3-1 cytotox,KB-V1 MDR tox
COC(=O)[C@@]1(Cc2ccc(F)cc2)[C@H]2c3cc(C(=O)N(C)C)n(Cc4ccsc4Br)c3C[C@H]2CN1C(=O)c1ccccc1,x,x,x,u,20.6µM*
CCc1nc2c(OCc3ccc(F)c(F)c3)cccn2c1N(C)C(=O)C1CC1,x,x,x,i,i
CC(C)(C)n1ncc2c(=O)n(Cc3ccc(Cl)cc3Cl)cnc21,45.0%,-0.9%,1.9%,u,u
O=C(CN1C(=O)CCSc2ccccc21)Nc1ccc2c(c1)OCO2,-1.6%,0.8%,u,i,18.4µM*
CN(Cc1cnn(-c2ccc(F)cc2)c1)Cc1nc(Cc2ccccc2)no1,0.6%,-1.8%,u,i,i
Cn1c(C(=O)N2CCN(c3cccc(C(F)(F)F)c3)CC2)cc2sccc21,u,23.1µM*,u,i,i
O=C(Cc1cccs1)Nc1nnc(SCC(=O)N2CCCCC2)s1,-12.3%,2.4%,-1.4%,i,i
COC(=O)[C@]12CCCCC=C1N(CCc1ccc(OC)c(OC)c1)C(=O)[C@H](CC(=O)NCc1ccccc1)C2,x,x,x,i,u
C[C@@H]1CN([C@@H](C)CO)C(=O)CCCn2nncc2CO[C@H]1CN(C)C(=O)c1ccc(N2CCN(C)CC2)cc1,x,x,x,i,i
S=C(NCCN1CCOCC1)N1CCN(c2cccc(Cl)c2)CC1,26.5%,-3.9%,-22.5%,u,4.61µM*
CCn1c(SCC(=O)N(C(C)C)C(C)C)nnc1-c1cc2ccccc2cc1O,2.9%,-15.0%,u,u,3.66µM*
COC(=O)c1sccc1NC(=O)c1ccc(C)o1,-5.1%,-3.6%,-10.9%,i,i
O=C1CCSc2c1ccc1ccccc21,-0.2%,-0.7%,x,i,i
CC(=O)Nc1ccc(S(=O)(=O)N2CCCC2)cc1,-1.2%,-9.5%,6.8%,i,i
O=C(Nc1ccccc1)c1ccc(-c2ccc(Br)cc2)o1,20.6µM*,u,u,i,i
Cc1c(C)n(Cc2ccccc2)c2ccc(C(=O)NCCc3ccccc3Cl)cc12,x,x,x,i,i
COc1ccc(CNC(=O)CN2CCN(S(=O)(=O)c3cc(Br)ccc3Br)CC2)cc1OC,15.5%,-3.9%,-28.7%,i,u
CCc1ccc(C(=O)NC(=S)Nc2ccc(N3CCOCC3)cc2)cc1,9.7%,4.2%,u,i,18.4µM*
CC1CCc2c(c3ccccc3n2C(=O)CCl)C1 (configuration not stated),18.4µM*,6.3%,u,u,u
Cc1ccc(CCNC(=O)c2c[nH]c3ccc(S(=O)(=O)Nc4cccc(C(F)(F)F)c4)cc3c2=O)cc1,x,x,x,13µM*,i
O=[N+]([O-])c1ccc2nc(NN=Cc3ccc(O)cc3)sc2c1,9.2µM*,20.6µM*,x,i,u
Cc1ccc(C)c(N2CCN(C(=O)c3ccc(CS(=O)(=O)c4ccc(Br)cc4)o3)CC2)c1,x,x,x,u,i
CN(C)CCNc1nc2sc3c(c2c(=O)n1-c1ccccc1)CCCCC3,u,-1.2%,13.1%,i,i
COc1ccc(CCNc2nc(=S)[nH]c3cc(OC)c(OC)cc23)cc1OC,1.9%,-1.7%,-3.5%,i,i
